Measurements: PubChem BioAssay (NCATS)
The source made the active and inactive calls. Calls follow the shape of the dose curve; as a rule, active = well fitted inhibition curve with a large enough effect; inconclusive = small, poorly fitted or top-dose-only effect; inactive = flat fitted curve, though single readings scatter.

These compounds were tested against DNA dC->dU-editing enzyme APOBEC-3G (Homo sapiens) (UniProt Q9HC16) (assay: qHTS for inhibitors of Vif-A3G interactions: Validation (AID 588379; also: 0% is about no effect)). Conditions: Vif-A3G protein interaction assay; series mostly up to 46.1 µM; activity change, negative = inhibition: at the top concentration.
Chain of DNA dC->dU-editing enzyme APOBEC-3G (Homo sapiens) (Q9HC16 whole entry, looked up): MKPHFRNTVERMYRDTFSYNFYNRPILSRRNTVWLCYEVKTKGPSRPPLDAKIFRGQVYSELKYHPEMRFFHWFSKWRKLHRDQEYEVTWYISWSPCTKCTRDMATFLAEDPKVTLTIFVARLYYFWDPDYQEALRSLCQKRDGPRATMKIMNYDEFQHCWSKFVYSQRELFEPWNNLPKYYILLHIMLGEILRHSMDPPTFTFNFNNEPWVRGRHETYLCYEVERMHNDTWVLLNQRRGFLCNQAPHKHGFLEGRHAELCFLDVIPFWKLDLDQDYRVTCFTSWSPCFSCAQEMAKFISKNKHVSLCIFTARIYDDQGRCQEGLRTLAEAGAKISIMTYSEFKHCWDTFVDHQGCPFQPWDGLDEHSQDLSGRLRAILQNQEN
Text: The recent discovery and characterization of host restriction factors, which provide a potent defense to invading retroviruses, has provided new targets for antiviral drug development. APOBEC3G (A3G) and APOBEC3F (A3F) are potent cytidine deaminases that block HIV-1 replication; HIV-1 expresses the Vif protein, which counteracts A3G and A3F by binding to them and inducing their proteasomal degradation.
The Vif-A3G and Vif-A3F interactions provide two potential targets for development of small molecules which can interfere with the ability of Vif to degrade A3G or A3F. […] To identify inhibitors that can interfere with Vif mediated degradation of A3G and A3F, we have developed Hela cell lines that stably express A3G or A3F tagged with eYFP at the C-terminal end (A3G-eYFP or A3F-eYFP, respectively) and Vif. In the absence of an inhibitor, Vif induces degradation of A3G-eYFP and A3F-eYFP, and the cells are not fluorescent. In the presence of an inhibitor, it is expected that Vif will be unable to degrade A3G-eYFP and/or A3F-eYFP, resulting in an increase in yellow fluorescence. In this assays Vif A3G was screened against the Molecular Library Small Molecile Repository (MLSMR).
NIH Chemical Genomics Center [NCGC]
NIH Molecular Libraries Probe Centers Network [MLPCN]
Assay Submitter (PI): Vinay Pathak, National Cancer Institute
5 uL of 700 cells/well of A3G-YFP cells are dispensed into black, clear bottom plates. The plates are incubated overnight at 37 deg C. 23 nL of compounds are added by pintool. The plates are incubated overnight at 37 deg C and then read on the TTP Acumen (Ex 488/ Em 500-530).

SMILES	outcome	activity change, negative = inhibition
O=c1c(-c2ccc(O)cc2)coc2cc(O)ccc12	inactive	
COc1cccc(-c2cc(=O)c3ccccc3o2)c1N		-4.14% (inactive)
CC(C)[C@H](CO)Nc1nc(Nc2ccc(C(=O)O)c(Cl)c2)c2ncn(C(C)C)c2n1		-7.21% (inactive)
COc1ccc(-c2coc3cc(O)cc(O)c3c2=O)cc1		3.17% (inactive)
CC/C(=C(\c1ccccc1)c1ccc(OCCN(C)C)cc1)c1ccccc1		1.65% (inactive)
O=c1c(O)c(-c2ccc(O)cc2)oc2cc(O)cc(O)c12		-0.0637% (inactive)
COCCCCC(=NOCCN)c1ccc(C(F)(F)F)cc1		3.55% (inactive)
CS(=O)c1ccc(-c2nc(-c3ccc(F)cc3)c(-c3ccncc3)[nH]2)cc1 (stereo not drawn)	inactive	
COc1ccccc1N1CCN(CCCNc2cc(=O)n(C)c(=O)n2C)CC1		-5.37% (inactive)
O=c1cc(-c2ccccc2)oc2cc(O)c(O)c(O)c12	inactive	
COc1ccc(Cc2nccc3cc(OC)c(OC)cc23)cc1OC		1.97% (inactive)
O=C(O)c1cc(O)c2c(c1)C(=O)c1cccc(O)c1C2=O		-3.05% (inactive)
O=c1cc(-c2ccc(O)cc2)oc2cc(O)cc(O)c12	inactive	
COc1ccc(-c2coc3cc(O)ccc3c2=O)cc1		2.29% (inactive)
O=c1cc(-c2ccccc2)oc2cc(O)cc(O)c12		0.486% (inactive)
COc1ccc2c3c1OC1C[C@@H](O)C=C[C@@]31CCN(C)C2 (stereo partly drawn)		3.11% (inactive)
CCCCCCCCCCCC1=C(O)C(=O)C=C(O)C1=O	inactive	
CCN1CCC[C@H]1CNC(=O)c1cc(S(N)(=O)=O)ccc1OC		0.198% (inactive)
